Assay results taken from PubChem BioAssay AID1508636 (National Center for Advancing Translational Sciences (NCATS), 2021).
Records with an inconclusive call do not appear. A number with no mark means an inactive call. Activity calls are given as the source filed them. Calls follow the shape of the dose curve; as a rule, active = well fitted inhibition curve with a large enough effect; inconclusive = small, poorly fitted or top-dose-only effect; inactive = flat fitted curve, though single readings scatter. Where a SMILES comes first, the peptide text is derived from it. The star is where a group is joined. Cbz = O=C(OCc1ccccc1)*

Target: ATP-dependent translocase ABCB1 (Homo sapiens) (UniProt P08183)
Assay: qHTS for characterization and localization of zebrafish homologs of the human ABCB1 multidrug transporter: P-gp overexpressing MDR-19 cells
Settings: MDR-19 cells overexpressing P-gp, CellTiter-Glo luminescence viability, 72 h; series mostly up to 46.1 µM
Text: The zebrafish has emerged as a potential model to study the blood-brain barrier (BBB) given its similarities with mammalian systems. However, little information has been available with regard to homologous ATP-binding cassette transporters expressed at the zebrafish BBB. Two transporters that are highly expressed at the human BBB are P-glycoprotein (P-gp, encoded by the ABCB1 gene) and ABCG2 (encoded by the ABCG2 gene). In this study, we focus on characterization of P-gp homologs in the zebrafish, which has two genes that are homologous to human ABCB1 - abcb4 and abcb5. We generated stably-transfected cell lines to determine their substrate specificities. […] Zebrafish abcb4 also colocalized with claudin 5 expression in brain endothelial cells.
A high-throughput screen was performed as previously described on empty vector transfected cells, P-gp-overexpressing MDR-19 cells and cells transfected with full-length zebrafish abcb4 (ZF Abcb4) or abcb5 (ZF Abcb5). Briefly, cells were plated into 1536-well plates at a density of 500 cells/well in 5 uL media. P-gp substrate compounds (approximately 90) selected from our previous study were then added at varying concentrations using a 1536-head pin tool (Kalypsis, San Diego, CA) and plates were incubated at 37C in 5% CO2 for 72 h. CellTiter-Glo reagent (Promega) was dispensed into the wells, incubated for 5 min and luminescence was read on a ViewLux instrument (Perkin-Elmer).
Cytotoxic compounds were defined as those that yielded a curve class of -1.1, -1.2, -2.1, -2.2, -2.3, or -2.4, a maximum response of >50% and an AC50 of < 10 uM. All compounds from screening analysis were tested in Vector (empty vector control), MDR-19 (P-gp overexpressing), zebrafish abcb4 (ZF Abcb4) and abcb5 (ZF Abcb5) expression cell lines.
1. Tobie D Lee, Olivia W Lee, Kyle R Brimacombe, Lu Chen, Rajarshi Guha, Sabrina Lusvarghi, Bethilehem G Tebase, Carleen Klumpp-Thomas, Robert W Robey, Suresh V Ambudkar, Min Shen, Michael M Gottesman, Matthew D Hall. A High-Throughput Screen of a Library of Therapeutics Identifies Cytotoxic Substrates of P-glycoprotein. Mol Pharmacol. 2019, Nov;96(5):629-640.

ATP-dependent translocase ABCB1 (Homo sapiens), sequence (P08183 whole entry, looked up): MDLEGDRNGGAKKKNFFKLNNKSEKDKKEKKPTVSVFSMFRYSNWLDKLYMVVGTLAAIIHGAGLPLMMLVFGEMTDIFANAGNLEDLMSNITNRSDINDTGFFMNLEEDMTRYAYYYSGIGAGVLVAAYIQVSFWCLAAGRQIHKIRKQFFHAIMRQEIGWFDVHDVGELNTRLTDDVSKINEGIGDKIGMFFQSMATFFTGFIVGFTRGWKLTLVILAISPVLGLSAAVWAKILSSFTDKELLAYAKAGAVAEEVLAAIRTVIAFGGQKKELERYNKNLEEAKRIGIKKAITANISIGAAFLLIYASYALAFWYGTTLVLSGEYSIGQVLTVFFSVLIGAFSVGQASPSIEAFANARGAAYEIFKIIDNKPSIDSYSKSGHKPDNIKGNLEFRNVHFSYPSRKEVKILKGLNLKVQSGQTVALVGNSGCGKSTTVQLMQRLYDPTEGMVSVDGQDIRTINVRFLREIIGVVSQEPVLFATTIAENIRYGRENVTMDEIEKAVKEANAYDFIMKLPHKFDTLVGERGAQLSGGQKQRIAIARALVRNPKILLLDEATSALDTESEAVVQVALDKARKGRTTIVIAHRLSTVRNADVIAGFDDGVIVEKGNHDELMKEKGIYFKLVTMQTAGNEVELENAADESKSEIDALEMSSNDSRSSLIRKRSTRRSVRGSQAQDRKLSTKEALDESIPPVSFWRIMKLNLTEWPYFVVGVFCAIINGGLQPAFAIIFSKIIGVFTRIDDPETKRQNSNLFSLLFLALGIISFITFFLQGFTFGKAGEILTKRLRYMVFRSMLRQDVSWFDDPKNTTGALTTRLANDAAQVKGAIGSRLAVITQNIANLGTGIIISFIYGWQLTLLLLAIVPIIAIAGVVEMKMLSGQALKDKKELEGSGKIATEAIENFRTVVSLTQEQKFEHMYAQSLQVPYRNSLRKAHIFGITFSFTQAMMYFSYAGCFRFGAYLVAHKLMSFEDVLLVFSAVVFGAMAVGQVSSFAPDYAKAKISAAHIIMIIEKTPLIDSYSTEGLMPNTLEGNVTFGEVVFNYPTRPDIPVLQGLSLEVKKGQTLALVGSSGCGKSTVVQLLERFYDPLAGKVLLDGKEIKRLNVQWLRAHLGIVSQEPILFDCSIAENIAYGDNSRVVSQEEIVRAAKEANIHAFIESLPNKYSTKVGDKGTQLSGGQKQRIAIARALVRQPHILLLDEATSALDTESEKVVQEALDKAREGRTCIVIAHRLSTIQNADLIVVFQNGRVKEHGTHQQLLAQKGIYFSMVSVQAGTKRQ

Row | SMILES | Potency | activity change, negative = inhibition
1 | COc1ccc(CC2C(=O)NC(C)C(=O)N(C)C3Cc4ccc(cc4)Oc4cc(ccc4OC4OC(CO)C(O)C(O)C4O)CC(C(=O)NC(C)C(=O)NC(C)C(=O)N2C)N(C)C3=O)cc1 (stereo not given) | inactive | 
2 | CC(C)C[C@H](NC(=O)[C@@H](NC(=O)c1cccc(-c2ccccc2)n1)[C@@H](C)O)B(O)O | 0.372 µM (active) | 
3 | C[C@@H](Oc1cc(-n2cnc3ccc(CN4CCN(C)CC4)cc32)sc1C(N)=O)c1ccccc1C(F)(F)F | 0.469 µM (active) | 
4 | CN(C)c1ccc(C(=C2C=CC(=[N+](C)C)C=C2)c2ccc(N(C)C)cc2)cc1 | 4.69 µM (active) | 
5 | C[C@@]12O[C@@H](C[C@]1(O)CO)n1c3ccccc3c3c4c(c5c6ccccc6n2c5c31)CNC4=O | 8.33 µM (active) | 
6 | C#CCN(Cc1cc2c(=O)n(C)c(CN3CCN(C)CC3)nc2cc1Cl)c1ccc(C(=O)NCc2cccnc2)cc1 | inactive | 
7 | C#Cc1cccc(Nc2ncnc3cc(OC)c(OCCCCCCC(=O)NO)cc23)c1 | 14.8 µM (active) | 
8 | CCC(C)C(=O)OC1CC(O)C23C4OCC5(C(O)CC2C1(C)C(O)O4)C3C(=O)C(O)C1(C)C(O)(c2ccoc2)CC2OC251 (stereo not given) | inactive | 
9 | CCc1cccc(CC)c1NC(=O)N1Cc2[nH]nc(NC(=O)c3ccc(N4CCN(C)CC4)cc3)c2C1 | inactive | 
10 | C=CCn1c(=O)c2cnc(Nc3ccc(N4CCN(C)CC4)cc3)nc2n1-c1cccc(C(C)(C)O)n1 | 4.69 µM (active) | 
11 | CN(C)C/C=C/C(=O)Nc1cccc(C(=O)Nc2ccc(Nc3nccc(-c4cccnc4)n3)cc2)c1 | inactive | 
12 | CC(NCc1ccc2c(c1)nc(NC(=O)c1ccc(-c3cn[nH]c3)s1)n2CC(C)(C)O)C(C)(C)C (stereo not given) | 2.96 µM (active) | 
13 | COC[C@H](NC(=O)c1cnc(C)s1)C(=O)N[C@@H](COC)C(=O)N[C@@H](Cc1ccccc1)C(=O)[C@@]1(C)CO1 | 0.59 µM (active) | 
14 | CCS(=O)(=O)c1cccc(-c2cc(C(=O)NC3CCN(C)CC3)c(C)c3[nH]c4ncc(C)cc4c23)c1 | inactive | 
15 | CC1(C)CC[C@]2(C(=O)OC3OC(CO)C(O)C(O)C3O)CC[C@]3(C)C(=CCC4[C@@]5(C)CC[C@H](OC6OC(C(=O)O)C(O)C(O)C6O)C(CO)(CO)C5CC[C@]43C)[C@@H]2C1 (stereo not given in full) | inactive | 
16 | COc1cc(N2CCC(O)CC2)ccc1Nc1nc(Nc2ccccc2S(=O)(=O)C(C)C)c2[nH]cnc2n1 | inactive | 
17 | CC1(C)CC(NC(=O)C(=O)Nc2ccc(Br)cc2)CC(C)(C)N1 | inactive | 
18 | Cc1ccc(C(=O)N(CCCN)C(c2nc3cc(Cl)ccc3c(=O)n2Cc2ccccc2)C(C)C)cc1 (stereo not given) | 14.8 µM (active) | 
19 | CC[C@@H]1C(=O)N(C)c2cnc(Nc3ccc(C(=O)NC4CCC(N5CCN(CC6CC6)CC5)CC4)cc3OC)nc2N1C(C)C (stereo not given in full) | 2.35 µM (active) | 
20 | CC(C)C[C@@H](C=O)NC(=O)[C@H](CC(C)C)NC(=O)[C@H](CC(C)C)NC(=O)OCc1ccccc1 (Cbz-Leu-Leu-Leu-aldehyde) | 3.72 µM (active) | 

Row | SMILES | Potency | activity change, negative = inhibition
21 | CCN1CCN(Cc2ccc(NC(=O)Nc3ccc(Oc4cc(NC)ncn4)cc3)cc2C(F)(F)F)CC1 | inactive | 
22 | C=C1CO[C@@]2(O[C@H]3CC4C5CC=C6C[C@@H](O)C[C@@H](O[C@@H]7OC[C@H](O)[C@H](O[C@@H]8OC[C@@H](O)[C@H](O)[C@H]8O)[C@H]7O[C@@H]7O[C@@H](C)[C@H](OC(C)=O)[C@@H](OC(C)=O)[C@H]7OC(C)=O)[C@]6(C)C5CC[C@]4(C)[C@@H]3[C@@H]2C)[C@@H](O)[C@H]1OC1OC(C)C(O)C(O)C1O (stereo not given in full) |  | 3.31% [at 8.96 µM]
23 | C[C@@H]1O[C@@H](O[C@H]2[C@@H](OC(=O)[C@]34CCC(C)(C)CC3C3=CCC5[C@@]6(C)C[C@H](O)[C@H](O[C@@H]7O[C@H](CO)[C@@H](O)[C@H](O)[C@H]7O[C@@H]7OC[C@@H](O)[C@H](O)[C@H]7O)[C@@](C)(C(=O)O)C6CC[C@@]5(C)[C@]3(C)CC4)OC[C@H](O)[C@@H]2O)[C@H](O)[C@H](O)[C@H]1O[C@@H]1OC[C@@H](O)[C@H](O)[C@H]1O (stereo not given in full) |  | -1.44% [at 8.96 µM]
24 | COc1cc2c(NC3CCN(C(C)C)CC3)nc(N3CCCN(C)CC3)nc2cc1OCCOCCN(C)C | inactive | 
25 | CC(C)C[C@H](NC(=O)[C@H](CCc1ccccc1)NC(=O)CN1CCOCC1)C(=O)N[C@@H](Cc1ccccc1)C(=O)N[C@@H](CC(C)C)C(=O)[C@@]1(C)CO1 | 0.743 µM (active) | 
26 | Cc1[nH]c2ccccc2c1CCNCc1ccc(/C=C/C(=O)NO)cc1 | 1.32 µM (active) | 
27 | CO[C@H]1/C=C/C=C/C=C/C[C@H](OC(=O)[C@@H](C)NC(=O)C2CCCCC2)[C@H](C)[C@@H](O)/C(C)=C/CCc2cc(O)cc(c2)NC(=O)C1 | inactive | 
28 | COc1cc2ncn(-c3cc(OCc4ccccc4C(F)(F)F)c(C(N)=O)s3)c2cc1OC | 5.4 µM (active) | 
29 | CCN(CCCO)CCCOc1ccc2c(Nc3cc(CC(=O)Nc4cccc(F)c4)[nH]n3)ncnc2c1 | inactive | 
30 | Cc1cc(Nc2cc(NC(=O)c3c(Cl)cccc3Cl)ccn2)nc(N)n1 | 13.2 µM (active) | 
31 | CCn1c(-c2nonc2N)nc2c(C#CC(C)(C)O)ncc(OC[C@H]3CCCNC3)c21 | inactive | 
32 | CC(C)(C)c1cnc(CSc2cnc(NC(=O)C3CCNCC3)s2)o1 | 24.1 µM (active) | 
33 | Cc1ccc(C(=O)N(CCCN)[C@@H](c2oc3cc(Cl)ccc3c(=O)c2Cc2ccccc2)C(C)C)cc1 | 13.2 µM (active) | 
34 | CCN(CC)Cc1ccc(C(=O)N(CCc2ccccc2OC)[C@@H]2CCNC2)cc1 | inactive | 
35 | COc1cc(C(=O)NC2CCN(C)CC2)ccc1Nc1ncc2c(n1)N(C1CCCC1)CC(F)(F)C(=O)N2C | 3.32 µM (active) | 
36 | COC(C(=O)N1Cc2[nH]nc(NC(=O)c3ccc(N4CCN(C)CC4)cc3)c2C1)c1ccccc1 (stereo not given) | inactive | 
37 | O=C(NC1CCNCC1)c1[nH]ncc1NC(=O)c1c(Cl)cccc1Cl | inactive | 
38 | Cc1ccc(-c2ncn(-c3ccc(Nc4nccc(-c5cccc(N6CCOCC6)c5)n4)cc3)n2)cn1 | 3.72 µM (active) | 
39 | COc1cc2c(NC3CCN(C(C)C)CC3)nc(N3CCCN(C)CC3)nc2cc1OCCCN1CCCC1 | inactive | 
40 | CC(=O)O[C@@H]1C[C@H](O)[C@@]23CO[C@@H](O)C1(C)[C@@H]2C[C@@H](O)[C@]1(C)[C@@H]3C(=O)[C@H](OC(C)=O)[C@@]2(C)[C@H](c3ccoc3)C[C@H]3O[C@]321 | 3.72 µM (active) | 
